Assay results published in PubChem BioAssay (NCI).
This is part of a sample that, as a whole, favours compounds with a hit. Of some 83,000 tested, about 20% had one in any assay.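 For each line, cells grew in 96-well plates with the test compound present at a single concentration for 48 hours.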 Calls of active or inactive are those of the source. How the source made its calls: active means growth percent below 10; inactive means the rest.

Experiments:
Experiment in all cases: NCI-60 one-dose screen, 48 h (100 = growth as untreated, 0 = no growth, -100 = all killed)
Details in all cases: 10 µM unless noted
NCI-H23 lung = tested on: NCI-H23 lung
NCI-H226 lung = tested on: NCI-H226 lung
NCI-H322M lung = tested on: NCI-H322M lung
HOP-62 NSCLC = tested on: HOP-62 NSCLC
NCI-H460 lung = tested on: NCI-H460 lung
HOP-92 NSCLC = tested on: HOP-92 NSCLC
NCI-H522 lung = tested on: NCI-H522 lung
A549/ATCC NSCLC = tested on: A549/ATCC NSCLC
786-0 renal = tested on: 786-0 renal
COLO 205 colon = tested on: COLO 205 colon
DU-145 prostate = tested on: DU-145 prostate
K-562 leukemia = tested on: K-562 leukemia
MALME-3M melanoma = tested on: MALME-3M melanoma
MDA-MB-231 breast = tested on: MDA-MB-231 breast
RXF 393 renal = tested on: RXF 393 renal
SF-268 CNS = tested on: SF-268 CNS
SF-295 CNS = tested on: SF-295 CNS
SF-539 CNS = tested on: SF-539 CNS
UACC-257 melanoma = tested on: UACC-257 melanoma
M14 melanoma = tested on: M14 melanoma

Measured: growth

C#Cc1ccc2c(c1)C(c1ccccc1)=NCC(=O)N2C
active: NCI-H522 lung 9.39%
inactive: NCI-H23 lung 63.3% | NCI-H226 lung 69% | NCI-H322M lung 77.7% | HOP-62 NSCLC 49.8% | NCI-H460 lung 17.4% | HOP-92 NSCLC 72.2% | A549/ATCC NSCLC 53.6% | 786-0 renal 59% | COLO 205 colon 15.8% | DU-145 prostate 70.1% | K-562 leukemia 15.6% | MALME-3M melanoma 74.5% | MDA-MB-231 breast 50.8% | RXF 393 renal 83.8% | SF-268 CNS 58.8% | SF-295 CNS 25% | SF-539 CNS 41.4% | UACC-257 melanoma 68.5% | M14 melanoma 18.5%

Nc1nnnc2nc[nH]c12
active: NCI-H226 lung -54.1% | HOP-62 NSCLC -11.4% | HOP-92 NSCLC 1.91% | 786-0 renal 0.102% | COLO 205 colon 6.07% | DU-145 prostate 3.72% | K-562 leukemia 4.73% | SF-295 CNS 0.603% | M14 melanoma -35.4%
inactive: NCI-H23 lung 31% | NCI-H322M lung 28.1% | NCI-H460 lung 20.6% | NCI-H522 lung 14.6% | A549/ATCC NSCLC 34.4% | MALME-3M melanoma 34.8% | MDA-MB-231 breast 14.5% | RXF 393 renal 11.6% | SF-268 CNS 28.6% | SF-539 CNS 14.3%

COC(=O)C12CC(NC(=O)c3csc([C@@H](C[C@H](C(C)C)N(C)C(=O)[C@@H](NC(=O)[C@H]4CCCCN4C)C4CC4)OC(C)=O)n3)(C1)C2
inactive: NCI-H23 lung 29.4% | NCI-H226 lung 14.6% | NCI-H322M lung 45% | HOP-92 NSCLC 18.7% | A549/ATCC NSCLC 13% | 786-0 renal 24.5% | MALME-3M melanoma 70% | RXF 393 renal 14.5% | SF-268 CNS 21.9% | UACC-257 melanoma 42.2% | M14 melanoma 14.8%
active: HOP-62 NSCLC 6.31% | NCI-H460 lung 7.21% | NCI-H522 lung -4.14% | COLO 205 colon -64.5% | DU-145 prostate 4.38% | K-562 leukemia 7.65% | MDA-MB-231 breast -0.474% | SF-295 CNS 6.6% | SF-539 CNS -28.5%

Nc1ccc(-c2nc3cc(F)ccc3[se]2)cc1F
inactive: NCI-H23 lung 33.9% | NCI-H322M lung 72.6% | HOP-62 NSCLC 51.4% | NCI-H460 lung 11.7% | HOP-92 NSCLC 66% | NCI-H522 lung 64.2% | A549/ATCC NSCLC 39.9% | 786-0 renal 101% | COLO 205 colon 56.2% | DU-145 prostate 96.8% | K-562 leukemia 93% | MALME-3M melanoma 102% | MDA-MB-231 breast 42.3% | RXF 393 renal 82.6% | SF-268 CNS 80.8% | SF-295 CNS 87.6% | SF-539 CNS 86.9% | UACC-257 melanoma 98.1% | M14 melanoma 91.8%
active: NCI-H226 lung -13.2%

CC1=C2[C@@H](CC1)[C@]1(C)O[C@@](C(C)C)(C[C@H]1O)[C@H]2OC(=O)C1CC1c1ccccc1 (stereo partly specified)
inactive: NCI-H23 lung 102% | NCI-H226 lung 75.6% | NCI-H322M lung 109% | HOP-62 NSCLC 81.7% | NCI-H460 lung 102% | HOP-92 NSCLC 73.3% | NCI-H522 lung 72.7% | A549/ATCC NSCLC 76.5% | 786-0 renal 97.9% | COLO 205 colon 90.5% | DU-145 prostate 106% | K-562 leukemia 84.6% | MALME-3M melanoma 92.2% | MDA-MB-231 breast 78.2% | RXF 393 renal 99.4% | SF-268 CNS 86.1% | SF-295 CNS 92.1% | SF-539 CNS 94.6% | UACC-257 melanoma 103% | M14 melanoma 90.9%

COC1OC(CO)C(O)C(O)[CH]1[Hg][O]C(C)=O (stereo unspecified)
active: NCI-H522 lung -42.7%
inactive: NCI-H23 lung 94.2% | NCI-H226 lung 100% | NCI-H322M lung 91.7% | HOP-62 NSCLC 102% | NCI-H460 lung 94.9% | HOP-92 NSCLC 123% | A549/ATCC NSCLC 94.9% | 786-0 renal 106% | COLO 205 colon 98% | DU-145 prostate 96.3% | K-562 leukemia 27.3% | MALME-3M melanoma 76.4% | MDA-MB-231 breast 81.9% | RXF 393 renal 110% | SF-268 CNS 97.6% | SF-295 CNS 102% | SF-539 CNS 106% | M14 melanoma 93.7%

OCc1ccc2c(c1)OCO2
inactive: NCI-H23 lung 95.8% | NCI-H226 lung 94.6% | NCI-H322M lung 104% | HOP-62 NSCLC 93.5% | NCI-H460 lung 103% | HOP-92 NSCLC 97.3% | NCI-H522 lung 90.8% | A549/ATCC NSCLC 92.5% | 786-0 renal 104% | COLO 205 colon 108% | DU-145 prostate 105% | K-562 leukemia 101% | MALME-3M melanoma 97.5% | MDA-MB-231 breast 102% | RXF 393 renal 103% | SF-268 CNS 100% | SF-295 CNS 93.8% | SF-539 CNS 96.1% | M14 melanoma 103%

CN1C(=O)N[C@H]2[C@@H]3NC(=O)c4ccc(Br)n4[C@@H]3C[C@]21O
active: NCI-H23 lung -14.5% | NCI-H226 lung -17.4% | NCI-H322M lung -6.85% | HOP-62 NSCLC -31.8% | NCI-H460 lung -10.6% | HOP-92 NSCLC -9.65% | NCI-H522 lung -38.2% | A549/ATCC NSCLC -9.09% | 786-0 renal -19.3% | COLO 205 colon -49.5% | DU-145 prostate -8.47% | K-562 leukemia -2.38% | MALME-3M melanoma -27.3% | MDA-MB-231 breast -28% | RXF 393 renal -27.5% | SF-268 CNS -2.59% | SF-295 CNS -36.2% | SF-539 CNS -59.8% | M14 melanoma -70.8%
